Source: PubChem BioAssay AID488969 (Vanderbilt High Throughput Screening Facility, 2010)
Over roughly 110,000 compounds, “z-score” has its median near -0.1; the highest 2% begin near 2. Shown is part of a subset that was picked to be rich in the highest values. The source made the active and inactive calls.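 The calls were made as follows: active = z-score in the third read window above 3 or below -3; inactive = the rest.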

Biological target: Metabotropic glutamate receptor 8 (Rattus norvegicus) (UniProt P70579)
Assay: rat mGluR8 modulators via GIRK flux, primary screen, cell-based, thallium flux, HTS (AID 488969)
Conditions: HEK293 rat mGluR8, GIRK (G protein-gated inwardly rectifying potassium channel) thallium flux, FluoZin2; at 10 µM; stronger effect = higher value; submaximal glutamate (EC20) added with thallium

Sequence of Metabotropic glutamate receptor 8 (Rattus norvegicus) (P70579 whole entry, looked up): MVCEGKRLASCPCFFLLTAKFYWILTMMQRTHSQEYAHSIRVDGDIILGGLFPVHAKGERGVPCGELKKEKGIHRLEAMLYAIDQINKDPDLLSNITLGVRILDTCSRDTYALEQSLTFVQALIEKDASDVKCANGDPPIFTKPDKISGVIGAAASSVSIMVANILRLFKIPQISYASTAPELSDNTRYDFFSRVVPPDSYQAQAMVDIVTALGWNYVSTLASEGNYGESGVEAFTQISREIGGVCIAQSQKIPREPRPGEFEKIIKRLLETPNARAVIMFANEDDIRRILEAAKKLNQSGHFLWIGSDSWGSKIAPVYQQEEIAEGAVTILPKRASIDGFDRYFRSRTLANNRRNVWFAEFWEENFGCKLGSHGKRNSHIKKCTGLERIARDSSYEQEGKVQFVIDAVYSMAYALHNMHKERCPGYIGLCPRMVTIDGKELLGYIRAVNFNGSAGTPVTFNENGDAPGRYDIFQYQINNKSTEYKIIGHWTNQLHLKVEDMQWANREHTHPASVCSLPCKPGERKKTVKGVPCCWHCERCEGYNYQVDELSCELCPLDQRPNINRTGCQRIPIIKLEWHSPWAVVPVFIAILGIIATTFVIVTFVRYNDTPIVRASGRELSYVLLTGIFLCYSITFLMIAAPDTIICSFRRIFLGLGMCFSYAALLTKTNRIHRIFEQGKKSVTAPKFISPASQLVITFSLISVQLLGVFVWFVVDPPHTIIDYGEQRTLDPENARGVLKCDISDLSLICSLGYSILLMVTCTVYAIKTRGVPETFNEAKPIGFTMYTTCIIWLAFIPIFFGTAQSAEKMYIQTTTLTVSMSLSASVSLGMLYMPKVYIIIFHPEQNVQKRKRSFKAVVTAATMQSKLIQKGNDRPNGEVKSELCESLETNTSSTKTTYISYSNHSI

Compound | z-score
O=[N+]([O-])c1ccc(/C=N/NC(=S)Nc2ccccc2C(F)(F)F)o1 | 1.06
COc1cc(OC)c2nc(C)c3c(c2c1)N(c1ccc(O)cc1)CC3 | 3.3 (active)
O=C(CSc1nnnn1C1CCCCC1)NCc1ccco1 | -0.228
COc1ccc(NC(=O)OCCn2c([N+](=O)[O-])cnc2C)cc1 | -0.144
O=[N+]([O-])c1ccc2c(c1)C(N1CCOCC1)/C(=C/COc1ccc3ccccc3c1Br)O2 (stereo not given) | -0.0823
COc1ccccc1NC(=S)NCc1ccc2c(c1)OCO2 | -0.0224
COc1cccc(OCC(O)CN2C(C)CCCC2C)c1 (stereo not given) | 0.438
c1ccc(-c2nc(-c3ccncc3)no2)cc1 | -0.104
O=Cc1cn(CC(=O)N2CCOCC2)c2ccccc12 | -0.773
Cc1ccc(CNC(=S)Nc2ccc(OC(F)F)cc2C)cc1 | -0.531
CCSc1cc(N2CCCC2)nc(-c2ccccc2Cl)n1 | -0.31
O=C(NC(=S)Nc1nc2c(s1)CSc1ccccc1-2)c1ccccc1 | 0.384
Cc1cc(C(=O)Nc2sc3c(c2C#N)CCC3)no1 | -0.0664
CNc1ccc(Br)cc(C(=O)/C=C/c2ccc(OC)cc2)c1=O | 0.019
CCOC(=O)CC1C(=O)NCCN1C(=O)c1cc2c(=O)n3ccccc3nc2s1 (stereo not given) | -0.533
COn1c(=O)c(-c2ccc(Cl)cc2)[n+]([O-])c2ccccc21 | -0.503
Cc1nnc(SCC(=O)NCc2ccco2)n1-c1ccccc1 | -0.0052
COc1ccc(NC(=O)c2cccs2)cc1 | 0.303
CCN(CC)c1ccc(NC(=O)c2cccnc2)cc1 | -0.663
CCCC(=O)Nc1nnc(SCC)s1 | 0.0928
S=c1[nH]nc(CSCc2ccc(Cl)cc2Cl)n1-c1ccccc1 | 15.5 (active)
Cc1noc(C)c1C(=O)NCCc1ccc(Cl)cc1 | -0.377
Cc1cc(/N=C/N(C)C)on1 | -0.0351
C/C(=N\NC(=O)c1csc(C)c1C)c1ccc(Cl)s1 | 3.54 (active)
c1ccc(CN2C3=NCCCN3c3ccccc32)cc1 | 2.93
CC(C)Cn1cnc2c(c(-c3ccccc3)c(-c3ccccc3)n2Cc2ccco2)c1=N | 3.58 (active)
Cc1ccccc1C(=O)NNC(=O)C(=O)Nc1cccc(Cl)c1C | 6.02 (active)
CS(=O)(=O)N(CC(=O)NCc1ccco1)c1cc(C(F)(F)F)ccc1Cl | 0.181

Compound | z-score
Cc1ccc(-n2c(-c3ccc(Br)cc3)c[n+]3c2CCc2ccc4cccnc4c2-3)cc1 | 4.86 (active)
CCOC(=O)C(CC)n1cnc2c(nnn2-c2ccc(OC)cc2)c1=O (stereo not given) | 4.43 (active)
CCCN1C(=O)/C(=C/c2ccc(C)s2)NC1=S | 13.9 (active)
CC(=O)c1c(C(C)=O)c(C)n(CCCCn2c(C)c(C(C)=O)c(C(C)=O)c2C)c1C | -0.0757
Cc1cc([N+](=O)[O-])cc(C)c1OCC(=O)N/N=C/c1ccc(OC(=O)c2ccccc2)cc1 | -0.0495
O=C(NC(=S)Nc1ccc(N2CCOCC2)cc1)c1cccc([N+](=O)[O-])c1 | 0.169
CCOC(=O)COc1cc(Br)c(/C=N/Nc2ccccc2)cc1OC | -0.0959
CCOC(=O)CN1C(=O)C(C)(C)Oc2ccc(C(=O)Nc3ccccc3OC)cc21 | 2.42
O=[N+]([O-])c1ccc(-c2cn(-c3ccccc3)c(=S)[nH]2)cc1 | -0.00967
C=C(C)C1CC=C(C)/C(=N/NC(=O)COc2cccc3ccccc23)C1 (stereo not given) | 0.0808
Cc1ccccc1NC(=O)C(=O)NC(C)CCc1ccccc1 (stereo not given) | 7.37 (active)
CCN(CCCNC(=O)CCNC(=O)Cn1ccc2ccccc2c1=O)c1ccccc1 | -0.46
CSc1nnc(CSCc2ccc(Cl)cc2Cl)n1-c1ccccc1 | -0.0778
COc1ccc(N2CCN(C(=S)Nc3cc(C)cc(C)c3)CC2)cc1 | 0.06
COc1ccc(CCN2C(=O)CC(C(N)=O)SC2=Nc2ccccc2)cc1OC (stereo not given) | 1.15
Cc1nc(SCC(=O)N2CC(=O)Nc3ccccc32)c2c(C)c(C)sc2n1 | -0.286
Nc1[nH]ncc1N=Nc1ccc(Cl)cc1 | -0.104
Cc1cc(C)nc(NS(=O)(=O)c2ccc(N/C=C3\CCCC3=O)cc2)n1 | -0.331
O=C(NC1CCCCC1)C(c1ccc(O)cc1)N(CC1CCCO1)C(=O)C1COc2ccccc2O1 (stereo not given) | 0.338
CS(=O)(=O)Nc1ccc(-c2n[nH]c(=S)n2-c2ccccc2)cc1 | 0.118
CCn1c(/C=C2\C(=O)Nc3ccccc32)nc2ccccc2c1=O | -0.221
Cc1ccc(NC(=O)C2CCCN(S(=O)(=O)c3cnc[nH]3)C2)cc1F (stereo not given) | -0.00916
COc1cc(C(=O)OCC(=O)c2c[nH]c3ccccc23)ccc1OCC(=O)N1CCOCC1 | 0.0746
OCCCCNCc1ccc(OCc2ccccc2)cc1 | 0.0747
O=C(OC(C(=O)NC1CCCCC1)c1ccccc1)c1ccco1 (stereo not given) | -0.0658
CSCC[C@H](NC(=O)OC(C)(C)C)c1nnc(SCC(=O)N(C)C)o1 | -0.106
Cc1ccc([N+](=O)[O-])cc1NC(=O)c1ccc(C(C)(C)C)cc1 | -1.53
